Data on 17 molecules can be found in PubChem BioAssay.

The subject of assay [1] is Hepatitis C virus NS3 helicase. The assay is described as follows: blockers of NS3h binding to ssDNA – biochemical, fluorescence polarization, LOPAC1280 library, primary screen (AID 687035; in the data active means inhibition above about 37%). To be noted: Purified HCV NS3 helicase, Cy5-dT15 ssDNA binding fluorescence polarization; stronger effect = higher value; concentration not given here. (Polarisation of emitted light reports the rotation of a fluorescent probe.)

Assay [2] is described as follows: compounds altering Cy5-DNA-NS3h complex signal – biochemical, LOPAC1280, artefact control for HCV NS3 helicase inhibitor project (AID 687037). Particulars: Cy5-DNA-NS3h complex fluorescence interference counterscreen. In general terms: A counterscreen serves to expose hits that act by an unwanted route or on another target.
Assay [3] can be described thus: viability loss with induced miR-34 in A549 – imaging, A549 dox-inducible miR-34, nuclei and caspase counts, primary screen (AID 1347080;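 active means compounds whose cell count with miR-34 switched on is under 0.7 times the count with it off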). To be noted: A549 miR-34 inducible, Hoechst nuclei count, 48 h.
Assay [4] can be described thus: blockers of cellular phospholipid synthesis – cell-based, LOPAC library, screen 4, primary screen (AID 1347384). Particulars: animal cells, phospholipid biosynthesis inhibition screen; at 10 µM.
A short description of assay [5]: galactose survival enhancers in mitochondrial complex I cybrids – cell-based, galactose medium, ATP luminescence, primary screen (AID 1645843;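 active means z-score of at least 1.8 in each of two replicates, scored against plate mean and spread of sample wells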;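 further: positive z means more ATP and so rescue of galactose-driven cybrid death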). Particulars: complex I mutant cybrid cells, 72 h, stronger effect = higher value.
Assay [6] in a line: compounds altering circadian rhythm period length – cell-based, LOPAC library, luminescence reporter (AID 2774).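 Further: values are relative to mean of DMSO wells on each plate.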 Particulars: circadian reporter cells, at 7 µM, actives lie on both sides.
Assay [7] is described as follows: compounds altering viability of human ES cells (AID 493140).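 Further: cells exposed to compounds for four days before counting.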 To be noted: human embryonic stem cell survival screen; stronger effect = higher value.
The nature of assay [8]: chitosan synthesis blockers in C. neoformans – flow cytometry, Cibacron Brilliant Red staining (AID 1347148).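 Further: compound exposure lasted three days at 37 degrees C.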 To be noted: Cryptococcus neoformans chitosan, stronger effect = lower value; at 10 µM unless noted.
Where [9] appears, read: measured here: relative caspase fold change +Dox/-Dox.
[10] abbreviates: measured here: total cells with miR-34 induction, stronger effect = lower value.
Setting [11] is: measured here: total cells without miR-34 induction.

Several values for one entry are separate records, joined by “and”; a condition that tells them apart may be missing. Identical values can stand only once. Activity calls are given as the source filed them. Unless noted, how the calls were made is not given here.

Turning to `O=C1/C(=C/c2ccccc2)C[C@@]2(O)[C@H]3Cc4ccc(O)c5c4[C@@]2(CCN3CC2CC2)[C@H]1O5`, in assay [1], the inhibition is -4% (inactive). Further, the fluorescence ratio (interference) in assay [2] was 1 (inactive). Also, the fold change is 1.23 (inactive) in assay [3] (stronger effect = lower value) and 1.39 in assay [3] (setting [9]). Further, the values for the cell count in assay [3] (setting [10]) and in assay [3] (setting [11]) were 588 and 478, respectively. Besides, in assay [4], the result was inactive. Besides, in assay [5], the z-score is -1 (inactive).

For `C[C@@H]1O[C@@H](O[C@H]2C[C@@H](O)[C@]3(CO)[C@@H]4C(CC[C@]3(O)C2)[C@@]2(O)CC[C@H](C3COC(=O)C3)[C@@]2(C)C[C@H]4O)[C@H](O)[C@H](O)[C@H]1O` (some centres not stated), in assay [6], the period change was -0.47 h (inactive). Also, the inhibition in assay [1] is -1% (inactive). The fluorescence ratio (interference) in assay [2] is 1 (inactive). Moreover, the fold change in assay [3] (stronger effect = lower value) is 0.861 (inactive); in assay [3] (setting [9]), 1.72. Further, the cell count in assay [3] (setting [10]) is 370; in assay [3] (setting [11]), 430. Also, the result in assay [4] was inactive. Further, in assay [5], the z-score is -0.995 (inactive).

As to `CCCCCC1OC1C/C=C\CCCCCCCC(=O)O` (configuration not stated), the survival in assay [7] was 100 (inactive). Further, the fold change in assay [3] (stronger effect = lower value) is 0.986 (inactive); in assay [3] (setting [9]), 1.2. In addition, the cell count in assay [3] (setting [10]) is 5980; in assay [3] (setting [11]), 6070. For the same molecule, the fold fluorescence in assay [8] was 4.22 [at 1 µM] (inactive).

Turning to `C=CCN1CC[C@]23CCCCC2[C@H]1Cc1ccc(O)cc13` (some centres not stated), in assay [6], the period change is 0.175 h (inactive). Moreover, the inhibition in assay [1] is -4% (inactive). Also, in assay [2], the fluorescence ratio (interference) is 1 (inactive). In addition, the fold change in assay [3] (stronger effect = lower value) was 1.09 (inactive); in assay [3] (setting [9]), 0.636. In addition, the cell count in assay [3] (setting [10]) stood at 10900; in assay [3] (setting [11]), 10000. For the same molecule, the outcome in assay [4] was inactive. Also, the z-score in assay [5] was -0.095 (inactive).

On to `CCCCCCCCCCCCCC(=O)O[C@@H]1[C@@H](C)[C@@]2(O)[C@@H](C=C(CO)C[C@@]3(O)C(=O)C(C)=C[C@@H]23)C2C(C)(C)[C@@]21OC(C)=O` (some centres not stated), for which, in assay [6], the period change was -1.74 h (active). The inhibition in assay [1] is -2% (inactive). For the same molecule, the fluorescence ratio (interference) in assay [2] was 1 (inactive). Also, the fold change in assay [3] (stronger effect = lower value, cell number ratio, induced over uninduced) is 0.676 (active); in assay [3] (setting [9]), 1.62. The cell count came to 418 in assay [3] (setting [10]) and 618 in assay [3] (setting [11]). The call in assay [4] was inactive. Moreover, the z-score in assay [5] is -1.38 (inactive).

On to `CCCCC/C=C\C/C=C\C/C=C\C/C=C\CCCC(=O)NCCO`, for which, in assay [7], the survival is 114 (inactive). Further, the fold change in assay [3] (stronger effect = lower value) was 0.996 (inactive) and 0.983 (inactive); in assay [3] (setting [9]), 0.958 and 0.763. For the same molecule, the cell count in assay [3] (setting [10]) is 6110 and 5070; in assay [3] (setting [11]), 6130 and 5160. In addition, the fold fluorescence in assay [8] was 5.85 (inactive).

As for `CN1CCC[C@@H]1Cc1c[nH]c2ccc(Nc3ncccc3[N+](=O)[O-])cc12`, the fold change was 1.01 (inactive) in assay [3] (stronger effect = lower value) and 1.84 in assay [3] (setting [9]). Besides, the cell count in assay [3] (setting [10]) came to 7590; in assay [3] (setting [11]) it was 7510. In assay [4], the molecule was called inactive. For the same molecule, the z-score in assay [5] is -0.89 (inactive).

For `COc1ccc2c(c1)C13CCCCC1C(C2)N(C)CC3` (configuration not stated), in assay [6], the period change is 0 h (inactive). The inhibition in assay [1] is -1% (inactive). For the same molecule, the fluorescence ratio (interference) in assay [2] was 1.1 (inactive). In addition, the values for the fold change in assay [3] (stronger effect = lower value) and in assay [3] (setting [9]) were 1.04 (inactive) and 1.15, respectively. Also, the results for the cell count in assay [3] (setting [10]) and in assay [3] (setting [11]) were 10100 and 9710, respectively. For the same molecule, in assay [4], the call was inactive. Also, the z-score in assay [5] was -0.635 (inactive).

As to `CCCCC/C=C\C/C=C\C/C=C\C/C=C\CCCCCC(=O)NCCO`, the survival in assay [7] is 86.3 (inactive). The fold change in assay [3] (stronger effect = lower value) is 1.02 (inactive) and 1.04 (inactive); in assay [3] (setting [9]), 1.64 and 1.22. Besides, the cell count is 5810 and 5940 in assay [3] (setting [10]); 5700 and 5690 in assay [3] (setting [11]). In assay [8], the fold fluorescence is 5.48 (inactive).

For the molecule `O=C1CC[C@@]2(O)C3Cc4ccc(O)c5c4C2(CCN3CC2CC2)[C@H]1O5` (some centres not stated), the period change in assay [6] is -0.05 h (inactive). Besides, the inhibition in assay [1] is -6% (inactive). Besides, the fluorescence ratio (interference) in assay [2] is 1 (inactive). Besides, the fold change in assay [3] (stronger effect = lower value) is 1.1 (inactive); in assay [3] (setting [9]), 1.19. Further, the cell count in assay [3] (setting [10]) amounted to 11300; in assay [3] (setting [11]), 10300. In assay [4], the result was inactive. Also, the z-score in assay [5] was 0.445 (inactive).

In the case of `C=C1[C@@H](C)[C@H]2[C@H](Cc3ccccc3)NC(=O)[C@]23OC(=O)/C=C/[C@H](O)CCC[C@@H](C)C/C=C/[C@H]3[C@@H]1O`, the results for the fold change in assay [3] (stronger effect = lower value) and in assay [3] (setting [9]) were 1.14 (inactive) and 1.09, respectively. Further, the cell count worked out at 1220 in assay [3] (setting [10]) and 1060 in assay [3] (setting [11]). Further, in assay [8], the fold fluorescence was 6.64 [at 104.2 µM] (inactive).

For `Oc1ccc2c3c1O[C@H]1c4[nH]c5ccccc5c4C[C@@]4(O)C(C2)N(CC2CC2)CCC314` (some centres not stated), in assay [6], the period change was 0.005 h (inactive). Further, the inhibition in assay [1] was -4% (inactive). The fluorescence ratio (interference) in assay [2] was 1 (inactive). Further, the fold change in assay [3] (stronger effect = lower value) was 1.01 (inactive); in assay [3] (setting [9]) it was 1.69. The values for the cell count in assay [3] (setting [10]) and in assay [3] (setting [11]) were 8190 and 8080, respectively. Moreover, the result in assay [4] was inactive. For the same molecule, the z-score in assay [5] is -0.835 (inactive).

As to `CCCCC/C=C\C[C@@H](/C=C/C=C\C/C=C\CCCC(=O)O)OO`, the survival in assay [7] was 111 (inactive). Besides, the results for the fold change in assay [3] (stronger effect = lower value) and in assay [3] (setting [9]) were 0.888 (inactive) and 1.25, respectively. Further, the figures for the cell count in assay [3] (setting [10]) and in assay [3] (setting [11]) were 5520 and 6220, respectively. Also, the fold fluorescence in assay [8] is 6.04 [at 1 µM] (inactive).

For the molecule `C[C@]12Cc3cn4c(nc3C=C1CCC1C2CC[C@@]2(C)[C@H]1CC[C@@]2(O)C#N)nc1ccccc14` (some centres not stated), in assay [6], the period change was 0.285 h (inactive). Further, in assay [1], the inhibition was 0% (inactive). For the same molecule, the fluorescence ratio (interference) in assay [2] was 1 (inactive). For the same molecule, the values for the fold change in assay [3] (stronger effect = lower value) and in assay [3] (setting [9]) were 1.02 (inactive) and 0.934, respectively. Moreover, the cell count was 1380 in assay [3] (setting [10]) and 1350 in assay [3] (setting [11]). The call in assay [4] was inactive. Further, the z-score in assay [5] is -0.25 (inactive).

On to `N=C(N)c1ccc(CS(=O)(=O)F)cc1`, for which, in assay [1], the inhibition is -2% (inactive). Moreover, the fluorescence ratio (interference) in assay [2] was 1 (inactive). The fold change in assay [3] (stronger effect = lower value) was 1.04 (inactive); in assay [3] (setting [9]), 1.07. Besides, the values for the cell count in assay [3] (setting [10]) and in assay [3] (setting [11]) were 11100 and 10700, respectively. In assay [4], the molecule was classed as inactive. Further, the z-score in assay [5] was 0.445 (inactive).

As for `COc1cc(C(O)CN)ccc1O` (configuration not stated), the period change in assay [6] is -0.145 h (inactive). Further, the inhibition in assay [1] is -3% (inactive). In addition, the fluorescence ratio (interference) in assay [2] was 1 (inactive). For the same molecule, the fold change is 1.05 (inactive) in assay [3] (stronger effect = lower value) and 2.66 in assay [3] (setting [9]). In addition, the cell count in assay [3] (setting [10]) worked out at 11000; in assay [3] (setting [11]), 10500. Further, in assay [4], the result was inactive. In addition, in assay [5], the z-score was 0.4 (inactive).

As for `CCNC(=O)[C@H]1O[C@@H](n2cnc3c(N)ncnc32)C(O)[C@H]1O` (some centres not stated), the period change in assay [6] was -0.025 h (inactive). For the same molecule, the inhibition in assay [1] is 0% (inactive). For the same molecule, the fluorescence ratio (interference) in assay [2] is 1 (inactive). Further, the fold change in assay [3] (stronger effect = lower value) was 1.03 (inactive); in assay [3] (setting [9]) it was 1.36. The cell count came out at 9250 in assay [3] (setting [10]) and 8960 in assay [3] (setting [11]). The result in assay [4] was inactive. The z-score in assay [5] was 0.625 (inactive).

A word on the inhibition: it is the drop in the measured response relative to a control, in per cent.
